Structures are written as SMILES. In all, about 260,000 compounds went through this assay and about 2,200 (0.85%) were called active. Shown is part of a subset that was picked to be rich in actives. A number with no mark means an inactive call.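 Rule for the calls: active = compounds whose cAMP rise, as percent of the full-agonist control response, exceeds 60; inactive = the rest.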

The assay deals with Prostaglandin E2 receptor EP2 subtype (Homo sapiens) (UniProt P43116). Nature of the assay: modulation of human EP2 prostaglandin signaling – cell-based, HTRF cAMP, PGE2 stimulation, primary screen (AID 940).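 Note: rat C6 glioma line stably carrying human EP2 under a CMV promoter; the protocol text gives 20 µM as final concentration; 100% = response of wells given 1 µM PGE2.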 The following applies: EP2-expressing cells, cAMP HTRF FRET, PGE2 co-stimulation; at 25 µM; active compounds read high.
Chain of Prostaglandin E2 receptor EP2 subtype (Homo sapiens) (P43116 whole entry, looked up): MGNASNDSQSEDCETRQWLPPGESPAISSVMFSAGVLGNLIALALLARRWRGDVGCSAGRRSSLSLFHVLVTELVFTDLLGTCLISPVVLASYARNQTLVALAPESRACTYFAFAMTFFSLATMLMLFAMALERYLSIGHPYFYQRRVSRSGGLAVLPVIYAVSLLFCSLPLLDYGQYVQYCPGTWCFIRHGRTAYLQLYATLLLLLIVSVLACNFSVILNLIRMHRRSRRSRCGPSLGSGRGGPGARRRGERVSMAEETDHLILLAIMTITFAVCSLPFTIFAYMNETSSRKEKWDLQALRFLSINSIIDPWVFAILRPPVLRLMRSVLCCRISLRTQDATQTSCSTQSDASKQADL
On to `O=C(NCCc1ccco1)c1nn(Cc2ccccc2)c(=O)c2ccccc12`, for which the induction was 44.9%. In the case of `CCOc1ccc(-c2nnc(-c3ccco3)o2)cc1`, the induction is -1.22%.

Consider `COC(=O)c1c(NC(=O)C2CC2)sc(C(=O)Nc2cc(C)ccc2C)c1C`, for which the induction is -75.5%. For `CCOC(=O)C1=C(CN2CCc3ccccc32)NC(=O)NC1c1cccc([N+](=O)[O-])c1` (stereo unspecified), the induction is 64.5% (active). Consider `CSc1ncc(C(=O)N2CC(CN3CCOCC3)c3ccccc32)cn1` (stereo unspecified), for which the induction is -3.66%. Regarding `C=CCNC(=O)[C@H]1C=CCN1S(=O)(=O)c1ccc(F)cc1`, the induction was -8.27%.

Turning to `COc1nc(C)c(CC(=O)Nc2ccc3[nH]c4c(c3c2)CCCC4)c(OC)n1`, the induction is -85%. The figure for `CCOC(=O)C(C)NC(=O)c1cc2ccc(F)cc2[nH]1` (stereo unspecified) is -92.7%; for `COC(=O)CSc1nnc(CSc2nc(C)cc(C)n2)n1-c1ccc(C)cc1` it is -20.7%; for `COCC(=O)Nc1nnc(Cc2ccccc2)s1` it is -1.1%. On to `O=C(Nc1ccccc1F)c1ccccc1-c1ccccc1`, for which the induction is 33.6%. The figure for `CC(=O)c1ccc2c(c1)c1ccccc1n2CC(C)C` is 66.9% (active); for `CCc1c(C)nc(NC2CCN(C(=O)c3cccc(N(C)C)c3)CC2)[nH]c1=O` it is -19.1%; for `COc1cc(-c2nc3cnccn3c2NCC2CCCO2)ccc1O` (stereo unspecified) it is -29.6%. In the case of `COc1cccc(/C(O)=C2/C(=O)C(=O)N(CCN(C)C)C2c2ccco2)c1` (stereo unspecified), the induction was 2.05%. Consider `O=C(NCCO)C(=O)NCC1COc2ccccc2O1` (stereo unspecified), for which the induction was -12.4%.

On to `O=C(COc1ccc(Cl)cc1)Nc1ccccc1CO`, for which the induction was -10.2%.

Take `CCOc1ccc(/C=N/NC(=O)C(C)Sc2ccccn2)cc1OCC` (stereo unspecified): the induction was 13.9%. Regarding `Cc1cc(C)nc(N2CCC(C(=O)NCC(N)=O)CC2)n1`, the induction was -4.46%. With `CCC(=O)Oc1cccc(C(=O)Nc2ccc(-c3nnc(-c4ccco4)o3)cc2)c1`, the induction was -19%. The figure for `CCn1c(=O)oc2cc(S(=O)(=O)N3CCCN(C(C)=O)CC3)ccc21` is -12.2%; for `CCN(CC)C(=O)CSc1nc2ccccc2c(=O)n1-c1ccccc1` it is -15.6%; for `C=CCn1cnc2sc(C)c(-c3ccc(Cl)cc3)c2c1=O` it is 72.1% (active). Take `CCCC(=O)Nc1ncnc2c1ncn2C1O[C@@H]2COP(=O)(O)O[C@H]2[C@H]1OC(=O)CCC` (stereo partly specified): the induction is 107% (active). The figure for `O=C(Cn1nc2c3ccccc3ncn2c1=O)NCc1cccs1` is 4.57%. As for `CC(C)(C)c1nn(-c2ccc(F)cc2)c2[nH]c(=O)c(CNCCc3ccncc3)cc12`, the induction was -25.4%. Regarding `COc1ccc(C(=O)N2CCc3cc(OC)c(OC)cc3C2c2ccccc2)cc1OC` (stereo unspecified), the induction is 24.2%. As to `CCOC(=O)c1c(-c2ccc(C)cc2C)csc1NC(=O)CSc1nnnn1C`, the induction is 63.5% (active). The figure for `CCN1CCCC1CN(Cc1ccccn1)Cc1cccn1-c1ccncc1` (stereo unspecified) is 7.11%; for `CC(C)[C@H](Cn1nc(-c2cccs2)ccc1=O)NC(=O)Cn1cnc2ccccc2c1=O` it is -6.72%. On to `COc1ccc(C(=O)N2CC3(C)CC2CC(C)(C)C3)cc1OC` (stereo unspecified), for which the induction is -6.8%. For the compound `CCc1ccccc1NC(=O)/C(=C/c1ccccc1)c1ccccc1`, the induction was 65.2% (active). As for `COc1ccc(C2(NCc3ccccc3-n3cccn3)CC2)cc1`, the induction is 7.61%.

In the case of `COC(=O)c1sccc1NC(=O)COc1ccc(Cl)cc1`, the induction was 61.7% (active). As to `COc1ccc2[nH]c(=O)c(CN(C3CCCC3)C(c3nnnn3Cc3ccccc3)C(C)C)cc2c1` (stereo unspecified), the induction was 40.1%. `COc1cc(OC)c(NC(=O)c2ccc(Br)o2)cc1Cl`: the induction is -17.9%.

As to `COc1ccc2cc(C#N)c(SCC(=O)Nc3ccccc3Br)nc2c1`, the induction is 66.9% (active).

With `CCCc1nc(SCC(=O)N2CCCC2)c2c(C)c(C)sc2n1`, the induction was 1.9%. The figure for `CCc1nn(CC(=O)NC(C)c2ccccn2)c(=O)c2cc3ccsc3n12` (stereo unspecified) is -14.5%; for `c1csc(-c2cn3c(n2)SCC3)c1` it is -16.2%; for `CCC(C)OC(=O)C(C)n1cnc2sc(C(=O)Nc3ccccc3OC)c(C)c2c1=O` (stereo unspecified) it is -16.1%.

Take `CC(C)(C)c1nc2ccccc2c(=O)n1N1C(=O)c2ccccc2C1=O`: the induction was 65.2% (active).

For the compound `CCc1ccccc1NC(=O)Cc1cn(C)c2ccccc12`, the induction is 23.9%.

In the case of `Cc1ccc(Nc2ccc(C(N)=O)cc2[N+](=O)[O-])cc1`, the induction was -57.7%.

As for `COC(=O)[C@H]1CCc2ccccc2N1C(=O)c1ccccc1F`, the induction is 8.05%.

For `CN1CCN(C(c2ccccc2Cl)c2nnnn2C2CCCCC2)CC1` (stereo unspecified), the induction was -13.7%. Turning to `COc1ccc(-c2nc(SCC(=O)O)n[nH]2)cc1`, the induction was -21.9%.

Take `NC(=O)COc1ccc(C23CC4CC(CC(C4)C2)C3)cc1`: the induction was 87.8% (active). In the case of `Cc1ccc(CC(=O)NCc2ccco2)cc1`, the induction is 8.03%.

Turning to `CCOC(=O)C1=C(CN2CCc3ccccc32)NC(=O)NC1c1ccc(Cl)cc1` (stereo unspecified), the induction is 68.2% (active). Consider `COC(=O)C1=C(C)N(C)C(=S)NC1c1ccccc1` (stereo unspecified), for which the induction was -3.11%. The figure for `CCn1cc(S(=O)(=O)N2CCC(CCc3ccc(C(=O)O)cc3)CC2)c(C)n1` is -33.1%. Consider `Cc1noc(C)c1CSCC(=O)Nc1nc2ccc(Oc3ccccc3)cc2s1`, for which the induction is -9.73%.

Turning to `CCOC(=O)C(C)n1nc(-c2ccccc2)c2ccccc2c1=O` (stereo unspecified), the induction is 49.3%. The figure for `O=C(Nc1cccc2ccccc12)C1CCN(C(=O)c2cccc(Cl)c2)CC1` is -52%. As to `CCOC(=O)CNC(=O)CSc1nnnn1-c1cc(C)ccc1C`, the induction is -4.73%. As for `CCn1c(SCC(=O)Nc2ccc(C)cc2C)nnc1C(C)C`, the induction was -31.6%. With `O=C(CSc1nnc(-c2ccccc2)o1)N1CCOCC1`, the induction is 1.42%. For `Cc1nn(CC(=O)NC2CCCC2)c(=O)c2cc3sccc3n12`, the induction is 1.55%. In the case of `Cc1nc(S(=O)(=O)c2ccc(Cl)cc2)c(N2CCCCC2)o1`, the induction is -42.2%. Turning to `O=C(/C=C/c1ccccc1)N/C(=C/c1ccccc1)C(=O)Nc1ccccc1O`, the induction is -4.9%. For `CCc1cc(-c2n[nH]c(=S)n2CC(C)C)cs1`, the induction was -1.28%. For `Cc1ccccc1C(=O)Nc1ccccc1Sc1ccccc1`, the induction is 73.8% (active). The figure for `CC(c1ccccc1)n1c(Br)nc2c1c(=O)n(C)c(=O)n2C` (stereo unspecified) is -1.23%.

On to `CCCCCn1c(SCCC(C)C)nc2c1c(=O)[nH]c(=O)n2C`, for which the induction was 69.2% (active).

With `Cc1cc(NC(=O)CN2CCCC(C)C2)n(-c2nc3ccccc3s2)n1` (stereo unspecified), the induction was 77.7% (active).

These data come from PubChem BioAssay AID940 (Emory University Molecular Libraries Screening Center, 2007).
